About 7,900 targets were measured; listed, in parts, are those with a hit and a random draw of the rest. About 0.6% of all pairs of compound and target were hits. A number with no mark means an inactive call.
Compound: COc1cc2nc(-c3cc(F)ccc3O)nc(N[C@@H]3CNC[C@H]3C(C)(C)O)c2cc1OC
Test: log2 fold change, soluble protein after heating vs DMSO (PISA); higher = thermal stabilisation; K562 cells, 10 uM, 30 min; active = over 0.2 and 3.5 SD of the protein, either way, in both replicates (recomputed)
Outline: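 K562 cells at 2×10^6 cells/mL were treated with 10 μM compound for 30 min. Aliquots were heated for 3 min across 48°C-58°C, pooled, and extracted in PBS with 0.5% NP-40 at 4°C; soluble protein was the supernatant after 21,000xg for 90 min. Soluble protein was quantified by TMTpro 16plex LC-MS/MS with channel sums equalised, and reported as log2 fold change in thermal stability against DMSO controls, with values from duplicates.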

UniProt Q8NBI2, sequence (Q8NBI2 whole entry, looked up): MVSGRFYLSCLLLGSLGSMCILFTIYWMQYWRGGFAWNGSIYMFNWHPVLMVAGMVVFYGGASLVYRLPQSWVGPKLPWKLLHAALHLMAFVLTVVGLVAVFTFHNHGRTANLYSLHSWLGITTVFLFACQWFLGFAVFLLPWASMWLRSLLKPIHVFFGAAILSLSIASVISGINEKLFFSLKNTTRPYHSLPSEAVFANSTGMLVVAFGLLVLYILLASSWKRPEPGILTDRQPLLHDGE
UniProt P32519, sequence (P32519 whole entry, looked up): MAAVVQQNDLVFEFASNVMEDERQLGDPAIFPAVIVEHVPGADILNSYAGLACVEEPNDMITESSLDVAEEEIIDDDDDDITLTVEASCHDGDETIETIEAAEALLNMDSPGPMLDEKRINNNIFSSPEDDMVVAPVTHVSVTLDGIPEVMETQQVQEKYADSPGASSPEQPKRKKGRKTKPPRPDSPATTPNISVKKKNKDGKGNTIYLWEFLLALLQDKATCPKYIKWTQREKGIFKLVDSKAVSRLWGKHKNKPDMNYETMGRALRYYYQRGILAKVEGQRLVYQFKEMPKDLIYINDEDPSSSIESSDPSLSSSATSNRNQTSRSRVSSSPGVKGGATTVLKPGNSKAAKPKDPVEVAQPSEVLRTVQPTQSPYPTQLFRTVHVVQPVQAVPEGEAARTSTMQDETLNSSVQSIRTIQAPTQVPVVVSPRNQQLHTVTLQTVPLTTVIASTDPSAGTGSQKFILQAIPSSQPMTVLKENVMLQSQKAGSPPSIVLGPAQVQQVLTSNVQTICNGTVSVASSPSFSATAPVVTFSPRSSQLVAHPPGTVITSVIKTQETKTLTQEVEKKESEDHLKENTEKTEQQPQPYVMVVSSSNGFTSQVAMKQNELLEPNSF
UniProt Q9NWS6, sequence (Q9NWS6 whole entry, looked up): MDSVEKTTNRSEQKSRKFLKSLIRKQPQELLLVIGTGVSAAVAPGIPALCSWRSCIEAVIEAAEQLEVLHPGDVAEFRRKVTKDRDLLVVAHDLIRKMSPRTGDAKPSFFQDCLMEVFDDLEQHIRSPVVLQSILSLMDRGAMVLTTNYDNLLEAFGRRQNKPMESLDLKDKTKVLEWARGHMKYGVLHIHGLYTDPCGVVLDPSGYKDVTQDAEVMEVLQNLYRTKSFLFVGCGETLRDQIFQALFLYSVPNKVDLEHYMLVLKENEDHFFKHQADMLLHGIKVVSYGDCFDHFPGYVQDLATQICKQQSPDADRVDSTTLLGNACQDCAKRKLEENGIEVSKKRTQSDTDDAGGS
UniProt Q13409, sequence (Q13409 whole entry, looked up): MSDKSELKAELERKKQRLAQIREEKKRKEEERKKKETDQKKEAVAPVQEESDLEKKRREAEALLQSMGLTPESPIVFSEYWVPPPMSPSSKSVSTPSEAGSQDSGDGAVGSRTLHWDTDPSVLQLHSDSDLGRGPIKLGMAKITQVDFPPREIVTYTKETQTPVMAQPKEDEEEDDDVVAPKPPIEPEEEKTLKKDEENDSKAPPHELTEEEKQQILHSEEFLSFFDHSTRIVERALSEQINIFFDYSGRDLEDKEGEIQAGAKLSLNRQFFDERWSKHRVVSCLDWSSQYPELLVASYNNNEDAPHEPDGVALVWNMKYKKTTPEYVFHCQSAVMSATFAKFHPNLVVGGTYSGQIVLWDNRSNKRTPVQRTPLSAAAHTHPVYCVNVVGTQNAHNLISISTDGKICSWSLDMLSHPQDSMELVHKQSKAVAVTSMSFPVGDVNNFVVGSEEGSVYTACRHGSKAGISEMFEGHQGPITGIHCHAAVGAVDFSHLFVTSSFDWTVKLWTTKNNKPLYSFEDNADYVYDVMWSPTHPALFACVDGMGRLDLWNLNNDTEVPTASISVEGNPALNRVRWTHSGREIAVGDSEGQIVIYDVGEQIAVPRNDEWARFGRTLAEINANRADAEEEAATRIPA
UniProt Q9NYP7, sequence (Q9NYP7 whole entry, looked up): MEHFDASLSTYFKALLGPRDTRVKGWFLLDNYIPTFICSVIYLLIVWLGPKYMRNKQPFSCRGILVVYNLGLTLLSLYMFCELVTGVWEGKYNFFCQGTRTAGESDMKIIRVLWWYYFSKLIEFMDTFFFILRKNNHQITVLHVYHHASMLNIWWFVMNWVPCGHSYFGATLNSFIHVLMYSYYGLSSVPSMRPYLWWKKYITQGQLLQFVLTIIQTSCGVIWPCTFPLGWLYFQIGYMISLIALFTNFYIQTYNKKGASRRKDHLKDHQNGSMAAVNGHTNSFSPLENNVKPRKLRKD
UniProt Q14320, sequence (Q14320 whole entry, looked up): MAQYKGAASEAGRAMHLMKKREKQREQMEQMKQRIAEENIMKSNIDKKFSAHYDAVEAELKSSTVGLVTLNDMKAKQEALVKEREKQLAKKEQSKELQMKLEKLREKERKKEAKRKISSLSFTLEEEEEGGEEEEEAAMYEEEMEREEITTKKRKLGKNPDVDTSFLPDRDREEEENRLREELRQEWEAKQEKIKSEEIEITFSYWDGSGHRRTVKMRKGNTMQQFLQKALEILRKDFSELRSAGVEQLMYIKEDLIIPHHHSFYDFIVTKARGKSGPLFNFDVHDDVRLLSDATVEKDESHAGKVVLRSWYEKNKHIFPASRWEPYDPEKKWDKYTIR
UniProt P39880, sequence (P39880 whole entry, looked up): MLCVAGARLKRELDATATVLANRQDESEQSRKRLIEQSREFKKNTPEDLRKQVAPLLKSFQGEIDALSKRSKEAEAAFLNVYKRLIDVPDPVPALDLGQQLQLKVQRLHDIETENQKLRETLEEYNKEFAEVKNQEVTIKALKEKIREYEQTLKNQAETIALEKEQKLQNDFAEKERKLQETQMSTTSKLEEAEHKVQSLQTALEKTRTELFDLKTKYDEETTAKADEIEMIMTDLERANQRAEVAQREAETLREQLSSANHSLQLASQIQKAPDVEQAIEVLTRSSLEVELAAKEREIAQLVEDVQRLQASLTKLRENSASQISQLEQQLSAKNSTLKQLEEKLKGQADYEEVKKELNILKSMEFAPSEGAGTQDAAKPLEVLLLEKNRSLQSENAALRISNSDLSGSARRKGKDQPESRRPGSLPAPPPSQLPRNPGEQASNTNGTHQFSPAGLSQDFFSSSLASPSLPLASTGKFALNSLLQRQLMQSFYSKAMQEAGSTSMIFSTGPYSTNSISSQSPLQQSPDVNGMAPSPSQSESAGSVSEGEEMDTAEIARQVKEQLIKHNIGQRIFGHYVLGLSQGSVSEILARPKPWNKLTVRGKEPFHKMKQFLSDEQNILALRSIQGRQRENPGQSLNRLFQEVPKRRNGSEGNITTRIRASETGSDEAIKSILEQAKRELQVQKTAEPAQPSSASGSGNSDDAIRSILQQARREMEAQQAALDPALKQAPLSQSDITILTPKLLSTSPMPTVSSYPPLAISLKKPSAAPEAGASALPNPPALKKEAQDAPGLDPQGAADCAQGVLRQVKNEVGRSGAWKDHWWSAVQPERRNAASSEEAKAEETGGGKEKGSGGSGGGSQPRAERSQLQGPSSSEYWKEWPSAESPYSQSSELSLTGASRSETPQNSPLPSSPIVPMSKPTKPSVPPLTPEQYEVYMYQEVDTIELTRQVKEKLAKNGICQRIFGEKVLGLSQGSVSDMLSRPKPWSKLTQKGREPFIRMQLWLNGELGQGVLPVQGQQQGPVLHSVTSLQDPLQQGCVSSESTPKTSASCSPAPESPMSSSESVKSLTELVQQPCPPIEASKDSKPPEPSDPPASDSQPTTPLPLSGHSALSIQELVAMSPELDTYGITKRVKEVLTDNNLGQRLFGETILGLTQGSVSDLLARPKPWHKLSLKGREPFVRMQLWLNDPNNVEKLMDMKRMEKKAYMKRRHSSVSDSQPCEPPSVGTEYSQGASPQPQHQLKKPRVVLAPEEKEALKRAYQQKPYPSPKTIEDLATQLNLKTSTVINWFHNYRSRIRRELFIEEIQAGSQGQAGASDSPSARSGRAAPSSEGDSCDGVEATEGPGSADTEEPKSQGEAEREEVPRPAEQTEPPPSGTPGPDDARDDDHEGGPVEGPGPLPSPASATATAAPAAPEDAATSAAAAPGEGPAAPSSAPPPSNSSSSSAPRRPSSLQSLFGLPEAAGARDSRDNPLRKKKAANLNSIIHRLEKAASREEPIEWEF
UniProt P35222, sequence (P35222 whole entry, looked up): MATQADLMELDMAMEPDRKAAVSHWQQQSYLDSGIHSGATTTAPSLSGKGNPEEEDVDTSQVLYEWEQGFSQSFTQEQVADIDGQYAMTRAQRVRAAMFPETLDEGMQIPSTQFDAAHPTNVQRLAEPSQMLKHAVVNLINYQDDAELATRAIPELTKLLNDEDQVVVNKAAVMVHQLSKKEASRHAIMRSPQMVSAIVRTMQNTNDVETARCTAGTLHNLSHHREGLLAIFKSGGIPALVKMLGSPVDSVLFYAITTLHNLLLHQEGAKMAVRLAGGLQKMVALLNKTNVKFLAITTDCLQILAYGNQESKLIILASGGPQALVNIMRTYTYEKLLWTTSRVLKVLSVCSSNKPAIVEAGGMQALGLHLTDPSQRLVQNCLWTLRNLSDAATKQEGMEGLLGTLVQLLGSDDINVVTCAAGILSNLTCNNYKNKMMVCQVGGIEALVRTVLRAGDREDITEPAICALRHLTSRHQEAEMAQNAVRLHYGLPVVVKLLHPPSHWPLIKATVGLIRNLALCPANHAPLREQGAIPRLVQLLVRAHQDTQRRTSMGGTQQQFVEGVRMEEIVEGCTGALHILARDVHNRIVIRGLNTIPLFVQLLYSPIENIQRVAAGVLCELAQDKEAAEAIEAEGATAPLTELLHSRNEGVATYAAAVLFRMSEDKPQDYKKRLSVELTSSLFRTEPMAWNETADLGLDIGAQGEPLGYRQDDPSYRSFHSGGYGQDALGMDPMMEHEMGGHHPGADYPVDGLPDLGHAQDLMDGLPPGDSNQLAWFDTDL
UniProt O60888, sequence (O60888 whole entry, looked up): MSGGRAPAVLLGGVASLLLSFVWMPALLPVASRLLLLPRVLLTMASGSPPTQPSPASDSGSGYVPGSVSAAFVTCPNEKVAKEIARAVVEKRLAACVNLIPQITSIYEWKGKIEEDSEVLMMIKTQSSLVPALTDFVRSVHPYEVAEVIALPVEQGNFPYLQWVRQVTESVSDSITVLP

Target	log2 fold change
CTNNB1 (UniProt P35222)	0.072
DENND10 (UniProt Q8TCE6)	0.114
EXOSC10 (UniProt Q01780)	0.387
EXOC4 (UniProt Q96A65)	0.164
DEGS1 (UniProt O15121)	-0.013
EDC4 (UniProt Q6P2E9)	0.062
CTSV (UniProt O60911)	-0.002
CYB561A3 isoform 2 (UniProt Q8NBI2)	0.023
DCP2 (UniProt Q8IU60)	0.075
ERLIN2 (UniProt O94905)	-0.143
DPYSL2 (UniProt Q16555)	0.055
ELAC1 (UniProt Q9H777)	0.06
FAM50A (UniProt Q14320)	-0.026
FAM118A (UniProt Q9NWS6)	0.023
DIP2A (UniProt Q14689)	-0.098
DNAJC24 (UniProt Q6P3W2)	-0.111
EZH2 isoform 2 (UniProt Q15910)	-0.129

Target	log2 fold change
FAM193B (UniProt Q96PV7)	0.112
ECPAS (UniProt Q5VYK3)	0.055
DMAC1 (UniProt Q96GE9)	-0.111
ELF1 (UniProt P32519)	-0.297
ERCC6 (UniProt Q03468)	-0.002
ETNK1 (UniProt Q9HBU6)	0.013
DYNC1I2 isoform 5 (UniProt Q13409)	0
CUX1 isoform 3 (UniProt P39880)	-0.024
CWF19L2 (UniProt Q2TBE0)	0.062
EIF2S3 (UniProt P41091)	0.002
CUTA isoform 2 (UniProt O60888)	-0.225
EIF2AK1 (UniProt Q9BQI3)	0.01
DNAH5 (UniProt Q8TE73)	-0.042
EPHX2 (UniProt P34913)	-0.009
EDEM2 (UniProt Q9BV94)	0.028
ELOVL5 isoform 2 (UniProt Q9NYP7)	-0.05
DAXX (UniProt Q9UER7)	0.283
